Consider 44 sequences from PMC7819943, “Rice protein-binding microarrays: a tool to detect cis-acting elements near promoter regions in rice”.

Over roughly 39,000 sequences, “fluorescence intensity (a.u.)” has its median near 4,300; the highest 2% begin near 39,000. For the sample, the highest values were picked, then their nearest neighbours and some sequences at random.

The test deals with T1, OsSMF1 (Oryza sativa, UniProt Q6ZLB0 1-436).
T1 sequence: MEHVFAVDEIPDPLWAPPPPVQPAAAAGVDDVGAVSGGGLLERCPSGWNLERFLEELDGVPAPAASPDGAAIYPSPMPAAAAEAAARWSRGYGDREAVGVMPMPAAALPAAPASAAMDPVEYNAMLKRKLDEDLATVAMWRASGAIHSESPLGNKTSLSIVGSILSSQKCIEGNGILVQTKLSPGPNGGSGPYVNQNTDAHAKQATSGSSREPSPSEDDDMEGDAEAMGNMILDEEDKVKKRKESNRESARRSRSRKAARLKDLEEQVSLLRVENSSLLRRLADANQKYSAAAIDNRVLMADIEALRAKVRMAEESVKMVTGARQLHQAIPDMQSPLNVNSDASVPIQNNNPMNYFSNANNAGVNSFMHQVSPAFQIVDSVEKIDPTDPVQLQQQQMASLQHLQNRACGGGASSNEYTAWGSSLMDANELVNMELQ
The experiment in a line: protein-binding microarray (RPBM); PBS, 2% BSA, 51.3 ng/ul salmon testes DNA, 50 uM zinc acetate, 200 nM TF, 25 C, 1 h; high values mean tight binding. The settings on record: protein: recombinant; tags: N-terminal polyhistidine and DsRed monomer fusion (pET32a); chain copies: 2; label: CyDye5-dUTP incorporated in the synthesized complementary strand; 3' TTTTT single-stranded linker to array surface; dsDNA, one strand shown. The gist of the method: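 The binding signal for each feature is its fluorescence intensity in arbitrary units. An Axon 4000B scanner was used to read a custom Agilent array that had been made double-stranded with Cy5-dUTP primer extension, blocked with 2% BSA, incubated at 25 °C for 1 h with 200 nM protein in PBS, 2% BSA, salmon testes DNA and 50 µM zinc acetate, and washed. The protein was an N-terminal polyhistidine–DsRed transcription factor fusion from E. coli BL21-CodonPlus, purified on Ni–NTA.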
For the sequence “ATGCCATGCCAACGCACTATGCCTGGTATCCTTAGCCATCCGGAGTCACCTAGTGCAG”, the binding signal is 4060 fluorescence intensity (a.u.).

For “AGGTGCAGATGCTACTACTGATCTGGAACAGTGATCTCCACGGAGTCACCTAGTGCAG”, the binding signal was 3180 fluorescence intensity (a.u.).

In the case of “GAACTACTAAACGGTACGTCTTTTCGTTTAAAAGAATATCCGGAGTCACCTAGTGCAG”, the binding signal was 39400 fluorescence intensity (a.u.).

For the sequence “CACCTCCCCTTCCCATCCCAACCGGCCAACCCTCCCCACCCGGAGTCACCTAGTGCAG”, the binding signal is 13900 fluorescence intensity (a.u.).

On to “AGGACACGTAGCATTTCCTCCTCAAGCAAGAGGAGCAGTACGGAGTCACCTAGTGCAG”, for which the binding signal is 4000 fluorescence intensity (a.u.).

As for “TCCTTCGATTCCAAGCATATAGTAATATATGACACGATGCCGGAGTCACCTAGTGCAG”, the binding signal was 5000 fluorescence intensity (a.u.).

In the case of “AGTTTGCTGCCCACTTCAGTAGGTTACAATACAATTATACCGGAGTCACCTAGTGCAG”, the binding signal is 65300 fluorescence intensity (a.u.).

Turning to “GATGAGATGAGGGAGATACCATCAGACTTGCACCAGATGGCGGAGTCACCTAGTGCAG”, the binding signal was 3660 fluorescence intensity (a.u.).

With “TAGCATAGCCAACTGCTGACTCCAAATTATCTATAGTCAACGGAGTCACCTAGTGCAG”, the binding signal was 3850 fluorescence intensity (a.u.).

Consider “TTTGTACTCATTTTATTACAACATGAACAAACCCTTCTTTCGGAGTCACCTAGTGCAG”, for which the binding signal was 3500 fluorescence intensity (a.u.).

As for “CGTGCTCACGAAACCCGATCGATCGGTGATCTGCACCGTCCGGAGTCACCTAGTGCAG”, the binding signal was 45200 fluorescence intensity (a.u.).

For “GGAGTGGCGGGGTTGCGGCATTGGGAGCTGACGTGGCCGCCGGAGTCACCTAGTGCAG”, the binding signal is 25400 fluorescence intensity (a.u.).

Turning to “AACGTCAAGTACTCACGTGGTCCACGAATATTTAAGCCTACGGAGTCACCTAGTGCAG”, the binding signal is 4480 fluorescence intensity (a.u.).

For “TCACCCCTGAGAAAGACACGTCTTTCTGGTTTAATCCATTCGGAGTCACCTAGTGCAG”, the binding signal is 3620 fluorescence intensity (a.u.).

Turning to “GCCGGTCGAACCGCCCGAACACCTACGGTCAGACCGCTGCCGGAGTCACCTAGTGCAG”, the binding signal is 3360 fluorescence intensity (a.u.).

On to “GGGGAGCTTTGCCCCTGCGCACACTTGTCACGCTCACGCACGGAGTCACCTAGTGCAG”, for which the binding signal was 3220 fluorescence intensity (a.u.).

As for “ACCATCTCTCTCTCTCTCTCTGCATGCATATCTTCTCCTCCGGAGTCACCTAGTGCAG”, the binding signal was 3210 fluorescence intensity (a.u.).

Take “ATCTTTAGTCCCGGATTGGTAGTTCCGGTTTGAAAACCGGCGGAGTCACCTAGTGCAG”: the binding signal was 3760 fluorescence intensity (a.u.).

“TCGGCAAGCTGAGACGGCTAGTGAACCTATCAGCCATCAGCGGAGTCACCTAGTGCAG”: the binding signal is 15900 fluorescence intensity (a.u.).

Consider “ACCGACGCGGACAGCCACAGTCCAGTCACACACCACACCACGGAGTCACCTAGTGCAG”, for which the binding signal is 5320 fluorescence intensity (a.u.).

Take “GCAAGAGATCCGAGAAGAGCAACATAACCCACAGGCCGCTCGGAGTCACCTAGTGCAG”: the binding signal is 3720 fluorescence intensity (a.u.).

As to “ATAGAAACATAGCGTGACACAACATAACAAACCAATGCAACGGAGTCACCTAGTGCAG”, the binding signal is 4630 fluorescence intensity (a.u.).

For “CGACCTGAGGTTGGCGGTCGGCATGACGTCACGGGTGGGACGGAGTCACCTAGTGCAG”, the binding signal is 24200 fluorescence intensity (a.u.).

Regarding “GCAGGCTGAATAAAACTGTATTGTCATCGATGATATTGGTCGGAGTCACCTAGTGCAG”, the binding signal is 5020 fluorescence intensity (a.u.).

In the case of “AAGATCTGTATGCCTCATGAGGGTTGGTGTGTAATACTCCCGGAGTCACCTAGTGCAG”, the binding signal is 3890 fluorescence intensity (a.u.).

Turning to “CCCAACTGTTCTTTCCGTCACGTCACGCACAAGTCAAAATCGGAGTCACCTAGTGCAG”, the binding signal is 5230 fluorescence intensity (a.u.).

Consider “CACCAGCACATAAACACAAACCCACAGAAGACATTGCATTCGGAGTCACCTAGTGCAG”, for which the binding signal was 5420 fluorescence intensity (a.u.).

As to “TTTGAGCGCCGCTCGACTATGTCATGAAGCAACGTGGCACCGGAGTCACCTAGTGCAG”, the binding signal was 7750 fluorescence intensity (a.u.).

For the sequence “GAAGGAATTGGATTGAATCAGAAAGGGGATCGATTCGATGCGGAGTCACCTAGTGCAG”, the binding signal is 45200 fluorescence intensity (a.u.).

Turning to “GGCGGAGAGGGTATGGACAACAGCGCCGAGGTGGCGTGGCCGGAGTCACCTAGTGCAG”, the binding signal is 5480 fluorescence intensity (a.u.).

Take “GTACATCAAACATTATCAATATCGGACACATAATCCATTGCGGAGTCACCTAGTGCAG”: the binding signal is 3850 fluorescence intensity (a.u.).

“AATGCTAAGGGACAACGTCAGCGGGTTAGTGCAAGGTAAGCGGAGTCACCTAGTGCAG”: the binding signal is 6630 fluorescence intensity (a.u.).

As to “CAGGCTACAGGGCATTTGTGTCATTTTGCAAGAAGGCATACGGAGTCACCTAGTGCAG”, the binding signal was 3380 fluorescence intensity (a.u.).

“ATATAAATAGGTTTCGAGGTAGAATATCAAAACAAGGATGCGGAGTCACCTAGTGCAG”: the binding signal is 39300 fluorescence intensity (a.u.).

With “GTGGCATTGACGTGGCGCTTACGTGTCAATTCTACTCCGGCGGAGTCACCTAGTGCAG”, the binding signal was 44200 fluorescence intensity (a.u.).

Take “TTATGTTTGAATTTAAGTTTTGAGTTTTGTTGCGTGCGCACGGAGTCACCTAGTGCAG”: the binding signal is 28800 fluorescence intensity (a.u.).

Consider “ATTTATATTTTAAAATATACTTTTATATGACACTAATTTTCGGAGTCACCTAGTGCAG”, for which the binding signal was 3170 fluorescence intensity (a.u.).

Consider “GCATGTTTTGAGTTTGAAAGTTTTAAATTTTGAGTTGAAACGGAGTCACCTAGTGCAG”, for which the binding signal was 50200 fluorescence intensity (a.u.).

For “TGCAGGGGCGCAGCACGGGAGGGTGCTTGACGCATACAAGCGGAGTCACCTAGTGCAG”, the binding signal is 4030 fluorescence intensity (a.u.).

Regarding “ATGCTAACCAACTAAAATACTTTTCCATGTACCTTACAAGCGGAGTCACCTAGTGCAG”, the binding signal was 60000 fluorescence intensity (a.u.).

Turning to “CACCATTTTGGGCCGACACATCAAGCAGGCCAACGCGCAGCGGAGTCACCTAGTGCAG”, the binding signal was 3300 fluorescence intensity (a.u.).

As to “TTTTAGTATATTTATATACTTTGTGCAAGGTGACATGTACCGGAGTCACCTAGTGCAG”, the binding signal was 3440 fluorescence intensity (a.u.).

“CCACATGTCAGGATGCCACGTCATCTCTCTTTCCCCTCTTCGGAGTCACCTAGTGCAG”: the binding signal is 33600 fluorescence intensity (a.u.).

With “AAGCGCGCGCCTCGCCACCTCACCCGAAGAAATTCCCCACCGGAGTCACCTAGTGCAG”, the binding signal is 4140 fluorescence intensity (a.u.).
